For assay [1], the target named is human Retinoid X Receptor beta (RXRb), RXRB (gene 6257) (UniProt P28702). In words: ATG_RXRb_TRANS: Attagene TRANS-FACTORIAL HepG2 Assay for human Retinoid X Receptor beta (RXRb) (AID 2283013; active means hit-call score of the fitted dose curve at least 0.9, where 1 is the maximum). In a few lines:
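Multiplexed TRANS reporter assay in HepG2; 24 h dosing; reporter mRNA by RT-PCR/CE fluorescence; gain-of-signal relative to DMSO.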

In assay [2] the target is human Thyroid Receptor alpha (THRa1), THRA (gene 7067) (UniProt P10827). In words: ATG_THRa1_TRANS: Attagene TRANS-FACTORIAL HepG2 Assay for human Thyroid Receptor alpha (THRa1) (AID 2283014; active means hit-call score of the fitted dose curve at least 0.9, where 1 is the maximum). In a few lines:
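HepG2 cells transiently transfected with multiplexed GAL4-UAS reporter units for exogenous chimeric THRa1-Gal4; reporter mRNA measured 24 h after dosing by RT-PCR, 6-FAM labelling, HpaI digestion and capillary electrophoresis. Gain-of-signal fitted versus DMSO baseline.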

Read-out in assay [3]: E-selectin (Homo sapiens) (UniProt P16581)
Nature of the assay: BSK_3C_Eselectin: BioMAP Diversity Plus: 3C Assay for Eselectin Biomarker Activity (AID 2283015).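 On outcome: cell surface E-selectin protein quantified by ELISA 24 h after dosing.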 To be noted: primary human endothelial cells (HUVEC); actives raise or lower the signal. Summed up:
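Primary human umbilical vein endothelial cells (3C system) were dosed with chemical and cell-surface E-selectin measured by ELISA 24 h later. Bidirectional curve fitting used DMSO as negative control and baseline.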

Read-out in assay [4]: Interleukin-1 alpha (IL1a), IL1A (gene 3552)
In words: BSK_BE3C_IL1a: BioMAP Diversity Plus: BE3C Assay for Interleukin-1 alpha (IL1a) Biomarker Activity (AID 2283016). To be noted: primary human bronchial epithelial cells; actives raise or lower the signal. In a few lines:
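Cultures of primary human bronchial epithelial cells receive test chemical. After 24 h, IL-1a is quantified by ELISA, while parallel wells are fixed in TCA and SRB-stained for total protein. Changes in either direction are fitted relative to DMSO.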

Read-out in assay [5]: Monocyte Chemoattractant Protein-1 (MCP1), CCL2 (gene 6347)
In words: BSK_3C_MCP1: BioMAP Diversity Plus: 3C Assay for Monocyte Chemoattractant Protein-1 (MCP1) Biomarker Activity (AID 2283017). To be noted: primary human endothelial cells (HUVEC); actives raise or lower the signal. Summed up:
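Primary human umbilical vein endothelial cells (3C system) were exposed to test chemical for 24 h, after which MCP-1 was quantified by ELISA. Activity was fitted bidirectionally against DMSO as negative control and baseline.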

Read-out in assay [6]: Monocyte Chemoattractant Protein-1 (MCP1), CCL2 (gene 6347)
Nature of the assay: BSK_4H_MCP1: BioMAP Diversity Plus: 4H Assay for Monocyte Chemoattractant Protein-1 (MCP1) Biomarker Activity (AID 2283018). To be noted: primary human endothelial cells (HUVEC); actives raise or lower the signal. Summed up: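 Readout: MCP-1 ELISA on compound-treated HUVEC, sampled 24 h post-dosing. Baseline and negative control DMSO; bidirectional fit. Overt toxicity checked alongside by sulforhodamine B protein staining at time of biomarker measurement.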

Read-out in assay [7]: Human Leukocyte Antigen - DR isotype (HLADR), HLA-DRA (gene 3122)
Nature of the assay: BSK_3C_HLADR: BioMAP Diversity Plus: 3C Assay for Human Leukocyte Antigen - DR isotype (HLADR) Biomarker Activity (AID 2283019). To be noted: primary human endothelial cells (HUVEC); actives raise or lower the signal. In a few lines: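 Primary human umbilical vein endothelial cells (3C system) were dosed with compound and cell-surface HLA-DR was quantified by ELISA at 24 h. Activity was fitted bidirectionally against DMSO as negative control and baseline.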

Read-out in assay [8]: Interleukin-8 (IL8), CXCL8 (gene 3576)
In words: BSK_3C_IL8: BioMAP Diversity Plus: 3C Assay for Interleukin-8 (IL8) Biomarker Activity (AID 2283020). To be noted: primary human endothelial cells (HUVEC); actives raise or lower the signal. Summed up: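 Human vascular endothelial cells (umbilical vein) in the 3C system; IL-8 level detected by ELISA at 24 h post-dose, with DMSO as baseline.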

Read-out in assay [9]: Monokine induced gamma interferon (MIG), CXCL9 (gene 4283)
Nature of the assay: BSK_3C_MIG: BioMAP Diversity Plus: 3C Assay for Monokine induced gamma interferon (MIG) Biomarker Activity (AID 2283021).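 On AC50: MIG protein level measured by immunoassay in the treated endothelial cultures.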 As to conditions: primary human endothelial cells (HUVEC); actives raise or lower the signal. Summed up: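 After 24 h of treatment, human umbilical vein endothelial cultures (3C system) had their MIG biomarker level determined by ELISA, with DMSO serving as negative control.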

Read-out in assay [10]: Matrix Metallopeptidase 1 (MMP1), MMP1 (gene 4312)
In words: BSK_BE3C_MMP1: BioMAP Diversity Plus: BE3C Assay for Matrix Metallopeptidase 1 (MMP1) Biomarker Activity (AID 2283024). As to conditions: primary human bronchial epithelial cells; actives raise or lower the signal. In a few lines:
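Dose cells, wait 24 h, run MMP1 ELISA; cells are human bronchial epithelial primaries. Both increases and decreases relative to DMSO counted.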

The nature of assay [11]: BSK_3C_Vis: BioMAP Diversity Plus: 3C Assay for Morphology Visualization (AID 2283025).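 Further: fitted both ways so gain or loss versus DMSO counts.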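 On AC50: light microscopy image of cell morphology used as background control.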 To be noted: primary human endothelial cells (HUVEC). Summed up: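 Endothelial cells from human umbilical vein were treated with test chemicals for 24 h and inspected by light microscopy for changes in cell conformation.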
Read-out in assay [12]: Pselectin, SELP (gene 6403)
Nature of the assay: BSK_4H_Pselectin: BioMAP Diversity Plus: 4H Assay for Pselectin Biomarker Activity (AID 2283026). As to conditions: primary human endothelial cells (HUVEC); actives raise or lower the signal. Summed up:
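Human vascular endothelium from umbilical vein; P-selectin measured by ELISA at 24 h post-dose, with cytotoxicity checked by sulforhodamine B total-protein staining in parallel cultures (0.1% SRB after 10% TCA fixation, read at 560 nm).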

Assay [13] can be described thus: BSK_4H_SRB: Viability Assessment in the BioMAP Diversity Plus: 4H Assay (AID 2283027).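 Further: cells exposed to compound for 24 h before staining.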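 On AC50: curves fitted both ways versus DMSO so AC50 may be loss or gain.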 As to conditions: primary human endothelial cells (HUVEC). In a few lines: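 Human umbilical vein endothelial cells were dosed with chemical and, after 24 h, fixed with 10% TCA, stained with 0.1% sulforhodamine B, and read at 560 nm to give total protein as a cytotoxicity measure. Bidirectional fitting relative to DMSO control.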

Read-out in assay [14]: Thrombomodulin, THBD (gene 7056)
Nature of the assay: BSK_3C_Thrombomodulin: BioMAP Diversity Plus: 3C Assay for Thrombomodulin Biomarker Activity (AID 2283029). To be noted: primary human endothelial cells (HUVEC); actives raise or lower the signal. Summed up:
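Thrombomodulin ELISA, human primary HUVEC, 24 h post-dose; data fitted in both directions relative to DMSO.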

Read-out in assay [15]: Urokinase-type plasminogen activator receptor (uPAR), PLAUR (gene 5329)
In words: BSK_4H_uPAR: BioMAP Diversity Plus: 4H Assay for Urokinase-type plasminogen activator receptor (uPAR) Biomarker Activity (AID 2283030). To be noted: primary human endothelial cells (HUVEC); actives raise or lower the signal. Summed up:
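Primary human umbilical vein endothelial cells were exposed to chemical for 24 h before cell-surface uPAR was quantified by ELISA. Activity was fitted bidirectionally against the DMSO negative control baseline.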

The target of assay [16] is Retinoic acid receptor RXR-alpha (Homo sapiens) (UniProt P19793). Nature of the assay: ATG_RXRa_TRANS: Attagene TRANS-FACTORIAL HepG2 Assay for human Retinoid X Receptor alpha (RXRa) (AID 2283012; active means hit-call score of the fitted dose curve at least 0.9, where 1 is the maximum). Summed up: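 Cells (HepG2) carried transiently transfected GAL4-responsive reporter units. Following a 24 h chemical incubation, reporter mRNA induction was read via RT-PCR fragment analysis; DMSO served as negative control and baseline.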
Retinoic acid receptor RXR-alpha (Homo sapiens), sequence (P19793 whole entry, looked up, the tested form may be a part): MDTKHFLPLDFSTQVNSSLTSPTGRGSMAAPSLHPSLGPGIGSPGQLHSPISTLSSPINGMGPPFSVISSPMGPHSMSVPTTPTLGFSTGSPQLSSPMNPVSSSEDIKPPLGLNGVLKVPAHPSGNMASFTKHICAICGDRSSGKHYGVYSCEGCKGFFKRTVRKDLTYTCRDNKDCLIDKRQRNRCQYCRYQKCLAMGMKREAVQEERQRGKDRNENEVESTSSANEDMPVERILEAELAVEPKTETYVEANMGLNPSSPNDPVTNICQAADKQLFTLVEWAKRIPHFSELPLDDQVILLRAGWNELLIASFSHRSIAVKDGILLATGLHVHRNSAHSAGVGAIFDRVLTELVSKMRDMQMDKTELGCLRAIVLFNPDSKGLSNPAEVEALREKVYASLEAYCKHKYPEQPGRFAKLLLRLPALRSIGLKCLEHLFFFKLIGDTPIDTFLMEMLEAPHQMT

In assay [17] the target is human Vitamin D Receptor (VDR), VDR (gene 7421) (UniProt P11473). Nature of the assay: ATG_VDR_TRANS: Attagene TRANS-FACTORIAL HepG2 Assay for human Vitamin D Receptor (VDR) (AID 2283022; active means hit-call score of the fitted dose curve at least 0.9, where 1 is the maximum). In a few lines:
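HepG2 cells were transiently transfected with multiple GAL4-UAS reporter units, so signal reflects exogenous chimeric receptor-Gal4 activity. After 24 h compound exposure, reporter mRNA was measured by RT-PCR, fluorescent labelling and capillary electrophoresis, fitted for gain of signal versus DMSO.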

A short description of assay [18]: BSK_3C_SRB: Viability Assessment in the BioMAP Diversity Plus: 3C Assay (AID 2283023).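 Further: fitted both ways against DMSO so a hit may be signal rise or drop.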 As to conditions: primary human endothelial cells (HUVEC). In a few lines:
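Primary human umbilical vein endothelial cells in the 3C system were read 24 h after compound dosing. Total protein was stained with 0.1% sulforhodamine B after 10% TCA fixation and read at 560 nm, with bidirectional fitting against DMSO as baseline.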

Assay [19] can be described thus: BSK_BE3C_SRB: Viability Assessment in the BioMAP Diversity Plus: BE3C Assay (AID 2283028). To be noted: primary human bronchial epithelial cells. In a few lines: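 Human primary bronchial epithelial cells were exposed to test chemicals for 24 h. Total protein in parallel cultures was then measured by staining with 0.1% sulforhodamine B after 10% TCA fixation, with absorbance read at 560 nm. Activity was fitted bidirectionally against DMSO.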

The values that follow come from PubChem BioAssay (EPA / NIEHS).

As a reminder, the AC50 is the concentration giving half of the maximal activity seen.

Records with an inconclusive call do not appear. Activity calls are given as the source filed them. How the source made its calls, unless noted: active means hit-call score of the fitted dose curve at least 0.9, where 1 is the maximum; inactive means score below 0.9.

human Vitamin D Receptor (VDR), VDR (gene 7421), sequence (P11473 whole entry, looked up, the tested form may be a part): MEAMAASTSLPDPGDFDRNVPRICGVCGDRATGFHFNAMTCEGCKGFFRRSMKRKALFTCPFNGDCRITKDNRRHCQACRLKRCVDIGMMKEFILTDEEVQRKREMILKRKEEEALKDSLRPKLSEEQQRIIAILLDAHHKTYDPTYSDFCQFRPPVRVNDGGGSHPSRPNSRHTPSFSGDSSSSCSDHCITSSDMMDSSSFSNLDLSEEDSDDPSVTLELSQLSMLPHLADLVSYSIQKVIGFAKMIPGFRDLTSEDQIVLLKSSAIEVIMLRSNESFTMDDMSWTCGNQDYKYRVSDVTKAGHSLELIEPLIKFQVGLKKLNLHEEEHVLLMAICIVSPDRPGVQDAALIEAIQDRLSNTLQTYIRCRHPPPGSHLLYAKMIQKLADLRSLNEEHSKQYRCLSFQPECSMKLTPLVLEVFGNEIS
human Thyroid Receptor alpha (THRa1), THRA (gene 7067), sequence (P10827 whole entry, looked up, the tested form may be a part): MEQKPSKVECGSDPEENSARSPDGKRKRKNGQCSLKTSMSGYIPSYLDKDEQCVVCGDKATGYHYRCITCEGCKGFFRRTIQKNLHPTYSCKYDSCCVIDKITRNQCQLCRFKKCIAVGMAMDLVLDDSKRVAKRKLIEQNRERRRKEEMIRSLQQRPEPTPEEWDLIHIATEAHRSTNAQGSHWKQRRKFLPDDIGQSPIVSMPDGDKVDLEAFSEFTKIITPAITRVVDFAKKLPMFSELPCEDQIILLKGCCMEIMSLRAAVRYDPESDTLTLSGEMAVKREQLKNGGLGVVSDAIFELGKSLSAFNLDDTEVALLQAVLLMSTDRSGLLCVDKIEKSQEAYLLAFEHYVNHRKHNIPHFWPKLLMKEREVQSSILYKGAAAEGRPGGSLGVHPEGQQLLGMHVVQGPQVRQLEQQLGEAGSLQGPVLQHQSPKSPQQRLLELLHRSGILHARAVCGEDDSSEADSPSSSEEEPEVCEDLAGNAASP
E-selectin (Homo sapiens), sequence (P16581 whole entry, looked up): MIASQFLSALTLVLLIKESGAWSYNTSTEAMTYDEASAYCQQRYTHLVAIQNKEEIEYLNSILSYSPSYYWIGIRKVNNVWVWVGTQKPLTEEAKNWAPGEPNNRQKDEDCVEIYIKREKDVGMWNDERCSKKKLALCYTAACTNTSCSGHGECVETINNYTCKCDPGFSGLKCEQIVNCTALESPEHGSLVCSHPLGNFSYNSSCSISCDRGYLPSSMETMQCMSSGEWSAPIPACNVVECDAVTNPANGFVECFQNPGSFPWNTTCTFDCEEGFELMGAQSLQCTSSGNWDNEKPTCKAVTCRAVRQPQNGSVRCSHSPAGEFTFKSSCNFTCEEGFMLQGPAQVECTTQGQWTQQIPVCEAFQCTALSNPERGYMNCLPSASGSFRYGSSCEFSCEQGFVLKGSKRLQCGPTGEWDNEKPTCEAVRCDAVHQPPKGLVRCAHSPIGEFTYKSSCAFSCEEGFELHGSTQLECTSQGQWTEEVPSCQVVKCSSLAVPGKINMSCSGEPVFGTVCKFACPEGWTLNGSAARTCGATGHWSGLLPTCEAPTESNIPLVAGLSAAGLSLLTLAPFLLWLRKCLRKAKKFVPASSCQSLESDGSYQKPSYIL
human Retinoid X Receptor beta (RXRb), RXRB (gene 6257), sequence (P28702 whole entry, looked up): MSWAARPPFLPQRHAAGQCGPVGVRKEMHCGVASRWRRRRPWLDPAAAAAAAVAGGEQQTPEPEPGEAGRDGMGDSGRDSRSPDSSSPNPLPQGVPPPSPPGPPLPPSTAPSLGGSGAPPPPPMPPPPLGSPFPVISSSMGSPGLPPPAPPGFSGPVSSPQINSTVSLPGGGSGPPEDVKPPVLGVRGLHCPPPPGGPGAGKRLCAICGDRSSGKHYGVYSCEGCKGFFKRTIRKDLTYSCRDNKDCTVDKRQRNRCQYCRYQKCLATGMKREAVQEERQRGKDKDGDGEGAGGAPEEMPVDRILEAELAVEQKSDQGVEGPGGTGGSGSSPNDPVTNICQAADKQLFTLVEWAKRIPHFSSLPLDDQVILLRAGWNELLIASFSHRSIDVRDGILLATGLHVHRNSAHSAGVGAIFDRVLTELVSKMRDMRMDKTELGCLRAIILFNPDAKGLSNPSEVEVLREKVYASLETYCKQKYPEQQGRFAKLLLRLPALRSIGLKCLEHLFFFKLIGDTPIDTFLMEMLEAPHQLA

Take `Cc1ccccc1Cl`: the call in [1], in [2], in assay [3], in assay [4], in assay [5] and in assay [6] was inactive. Moreover, the result in assay [7], in assay [8], in assay [9], in [10], in [11] and in assay [12] was inactive. The result in assay [13], in [14] and in assay [15] was inactive.
Consider `CCCCCCCCCCCCCO`, for which the call in assay [16], in [4], in assay [17], in [19] and in assay [14] was inactive. Also, the AC50 in [1] is 58.9 µM (active); in assay [3] it was 37.8 µM (active); in [5], 39 µM (active); in assay [6] it was 37.6 µM (active); in assay [7], 35.8 µM (active); in assay [8], 37 µM (active). Besides, the AC50 in assay [9] was 37.4 µM (active); in assay [18], 32.1 µM (active); in assay [10], 20.6 µM (active); in assay [11], 38.6 µM (active); in [12], 35.1 µM (active); in assay [13], 31.8 µM (active). Besides, the half-maximal activity concentration (AC50) in assay [15] was 38.9 µM (active).
Turning to `CCCCCCOCCO`, the result in [1], in [2], in assay [3], in assay [4], in [5] and in [6] was inactive. In addition, the result in assay [7], in [8], in [9], in assay [17], in [18] and in assay [10] was inactive. For the same molecule, the outcome in assay [11], in assay [12], in assay [13], in [19], in assay [14] and in assay [15] was inactive.
`Nc1ccccc1N`: the molecule was classed as inactive in assay [1], in assay [2], in assay [4], in assay [5], in [6] and in assay [8]. Also, the outcome in assay [9], in [17], in assay [10], in assay [11], in assay [12] and in assay [13] was inactive. Further, the result in assay [19], in assay [14] and in assay [15] was inactive. For the same molecule, the AC50 was 17.2 µM (active) in assay [3] and 20 µM (active) in assay [7].
For `NCCO`, the molecule was called inactive in assay [16], in [1], in [3], in [4], in assay [5] and in assay [6]. In addition, the result in assay [7], in assay [8], in assay [9], in [18], in [10] and in assay [11] was inactive. Also, the result in assay [12], in assay [13], in [14] and in [15] was inactive.
As for `CCCCCC(=O)O`, the outcome in assay [16], in [1], in assay [3], in assay [4], in [5] and in [6] was inactive. The result in assay [7], in assay [8], in assay [9], in [17], in assay [10] and in assay [11] was inactive. In addition, the outcome in [12], in assay [13], in [19], in assay [14] and in assay [15] was inactive.
`C1CCC(SSC2CCCCC2)CC1`: the result in assay [1], in assay [2], in [3], in [4], in assay [5] and in assay [6] was inactive. The outcome in assay [8], in [9], in [17], in assay [18], in [10] and in assay [11] was inactive. The result in [12], in assay [13], in assay [19], in assay [14] and in assay [15] was inactive. Also, the AC50 in [7] was 20 µM (active).
As for `CCCCCCC(=O)OCC`, in [1], the concentration at half-maximal activity (AC50) is 32.5 µM (active). Moreover, the result in [2], in assay [3], in assay [4], in [5], in [6] and in assay [7] was inactive. The result in assay [8], in assay [17], in [10], in assay [11], in assay [12] and in assay [13] was inactive. In addition, the result in assay [19], in assay [14] and in assay [15] was inactive.
